# Screening results deposited in PubChem BioAssay by National Center for Advancing Translational Sciences (NCATS).
# CBFb RUNX1 block: qHTS Assay for Compounds Blocking the Interaction Between CBF-beta and RUNX1 for the Treatment of Acute Myeloid Leukemia | Runt-related transcription factor 1 (Homo sapiens) + Core-binding factor subunit beta … | 230,000 tested, under 10 active | Potency, µM (doses to about 59.8 µM), for inactives: top-dose activity, negative = inhibition, actives largely listed as inhibitors | AlphaScreen CBFb-His/RUNX1-biotin binding, biochemical; further: % of control where 0% means no effect
#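 Proteins preincubated together for 20 min at RT before compound addition; 15 min later, nickel and streptavidin beads were added and left 90 min prior to AlphaScreen measurement.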
# TR SRC2 fluor cs: Total Fluorescence Counterscreen for Inhibitors of the Interaction of Thyroid Hormone Receptor and Steroid Receptor Coregulator 2. TRb/SRC2 Texas Red total fluorescence interference. Potency, µM (top dose mostly 106 µM), inactives show at the highest dose fluorescence change, negative = quenching. 280,000 tested, 0.29% active. AID 1479, 2009; active means well fitted curve in either direction with a large enough effect; inconclusive means small, poorly fitted or top-dose-only effect; further: potency means the concentration at half of the fitted maximal effect; on the % scale 0 is the no-effect control and ±100 the full control effect
#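 Human TRβ ligand-binding domain (0.6 uM) and Texas Red SRC2 peptide (20 nM) in Tris buffer with 1 uM T3 and 5% DMSO were incubated with pinned compound for 5 hr at ambient temperature. Total fluorescence was computed as S + 2P (555/632 nm).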
# GoLoco inh red: qHTS Assay for Inhibitors of RGS12 GoLoco Motif Activity (Red Fluorophore). Guanine nucleotide-binding protein G(i) subunit alpha-1 (Homo sapiens), P63096. Gai1:RGS12 GoLoco peptide FP, rhodamine, 10 min. Potency, µM (titrated, usually from 61.6 µM), for inactives: at the highest dose activity, negative = inhibition, actives largely listed as inhibitors. 230,000 tested, 0.44% active; active means well fitted inhibition curve with a large enough effect, not every such curve was filed as active; inactive means no such curve, though single readings can be large or run the other way; further: potency means the concentration at half of the fitted maximal effect; on the % scale 0 is the no-effect control and ±100 the full control effect; nearly all actives have a fitted effect of over 30% in size
# ERG-DNA inh: qHTS for Small Molecule Inhibitors of the ERG Ets/DNA interaction; 370,000 tested, 0.028% active; Potency, µM (top dose mostly 76.9 µM), inactives show top-dose FP activity, negative = inhibition, most hits filed as inhibitors; fluorescence polarization, His-ERG Ets domain / labelled DNA; Transcriptional regulator ERG (Homo sapiens), P11308; active means well fitted inhibition curve with a large enough effect in the polarisation, with a control signal flat; inconclusive means small, poorly fitted or top-dose-only effect, or effect the other way, or a change in a side signal; inactive means no such curve, though single readings can be large or run the other way; the % refers to the polarisation;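 further: polarization taken with two DNA probes labelled with fluorescein and Texas red; potency means the concentration at half of the fitted maximal effect; % of control where 0% means no effect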
# Target sequence (P11308 whole entry, looked up, the tested form may be a part): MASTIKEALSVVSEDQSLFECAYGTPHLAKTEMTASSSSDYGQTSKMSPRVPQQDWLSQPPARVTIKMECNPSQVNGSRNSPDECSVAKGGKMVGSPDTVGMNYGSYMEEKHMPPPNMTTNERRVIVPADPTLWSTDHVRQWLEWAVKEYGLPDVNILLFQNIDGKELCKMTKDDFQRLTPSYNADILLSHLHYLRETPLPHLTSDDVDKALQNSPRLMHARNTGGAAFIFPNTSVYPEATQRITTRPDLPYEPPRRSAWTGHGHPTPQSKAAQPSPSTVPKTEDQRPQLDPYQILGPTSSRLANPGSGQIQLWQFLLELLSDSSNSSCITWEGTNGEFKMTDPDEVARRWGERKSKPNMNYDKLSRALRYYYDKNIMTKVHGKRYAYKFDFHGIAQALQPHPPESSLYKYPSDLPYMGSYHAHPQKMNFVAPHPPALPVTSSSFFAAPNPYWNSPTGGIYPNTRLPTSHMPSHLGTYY
#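 His-tagged ERG Ets domain (1 uM in the protein solution; 300mM KCl, 50mM Tris-HCl, 1mM EDTA, 1mM DTT, pH 7.5) received compound, then a probe mix of 5 nM fluorescein-DNA and 100nM Texas-615-DNA. Fluorescence polarization was read for both dyes.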
# TRb SRC2 PPI: qHTS for Inhibitors of the Interaction of Thyroid Hormone Receptor and Steroid Receptor Coregulator 2. Thyroid hormone receptor beta (Homo sapiens), P10828. TRbeta-SRC2 peptide binding, fluorescence polarization; receptor liganded with 1 µM T3. Potency, µM (doses to about 106 µM), for inactives: at the highest dose activity change, negative = inhibition, hits mostly inhibitors. 280,000 tested, 0.065% active;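 further: potency means the concentration at half of the fitted maximal effect; plate controls were bound peptide for no effect and peptide without receptor for full effect; nearly all actives have a fitted effect of over 50% in size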
#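 Assay buffer: 20 mM Tris-HCl, 100 mM NaCl, 10% glycerol, 1 mM EDTA, 0.01% NP-40, 1 mM DTT, 1 uM T3, 5% DMSO; TRb LBD 0.6 uM, Texas Red SRC2 20 nM; FP after 5 hr.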
# Integrin act MD: qHTS for Activators of Integrin-Mediated Alleviation for Muscular Dystrophy | alpha7betagal myoblasts, beta-gal FDG fluorescence, 48 h | Potency, µM (doses to about 38.3 µM), without a hit: top-dose activation, most hits filed as activators | 350,000 tested, 0.064% active | AID 624291, 2012;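 further: potency means the concentration at half of the fitted maximal effect; 100% = response of the positive control SU9516; nearly all actives have a fitted effect of over 60% in size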
#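 Alpha7betagal+/- myoblasts (passage 13) were plated 16-24 hr, then exposed to compounds (1:260 dilution of DMSO stock) for 48 hours at 37C. After MPER lysis, β-galactosidase reporter activity was read as FDG fluorescence (ex 480/em 540) after 30 minutes.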
# * = called active by the depositor; ? = inconclusive; . = not tested or not shown; [ ] = remark or other dose. Compounds with a hit are over-represented: about 0.45% of the library has one in this group of screens. Unless noted, the call rests on the fitted dose curve; in most records, active means well fitted curve in the direction sought with a large enough effect; inconclusive means small, poorly fitted or top-dose-only effect, or another doubt; inactive means no such curve, though single readings can be large; an effect the other way counts as inactive or inconclusive.
SMILES,CBFb RUNX1 block,TR SRC2 fluor cs,GoLoco inh red,ERG-DNA inh,TRb SRC2 PPI,Integrin act MD
CS(C)=O,.,2%[1.3e+05 µM],.,.,-1%[1.3e+05 µM],.
Cc1c(C(=O)NCc2ccc3c(c2)cc(C)n3C)cccc1[N+](=O)[O-],-4%[2.36 µM],?,-6%,28µM*,?,-17%
Clc1ccc2c(c1)-n1cc(-c3ccccc3)nc1CO2,.,11µM*[quencher],.,?,-10%,.
CCCCCCCCCCCCCCN(C)C,.,-2%[201 µM],.,.,9%[201 µM],.
Clc1cccc(CSc2nncn3c2cc2sccc23)c1,.,-1%,.,1%,1%,.
Cc1ccc2oc(C(=O)Nc3ccc(S(=O)(=O)N(C)c4ccccc4)cc3)cc(=O)c2c1,.,100µM*[quencher],.,-6%,-10%,.
CCCCCSc1nc2sc3c(c2c(=O)n1-c1ccc(OC)cc1)CCN(C(C)=O)C3,.,22µM*[quencher],.,1%,?,.
COc1ccc([N+](=O)[O-])cc1NC(=O)COC(=O)Cc1cc(OC)c(OC)c(OC)c1,3%,4%,0%,-5%,10%,7%
CC(C)C(C(=O)O)N1C(=O)/C(=C/c2ccc(Br)cc2)SC1=S (configuration not stated),-7%,0%,.,.,-1%,.
O=C(N/N=C/c1ccc(Sc2ccccn2)o1)c1cc2ccccc2cc1O,-16%,32µM*[quencher],1%,-5%,?,4%
O=C(CNC(=O)c1ccccc1)N/N=C/C=C/c1ccccc1,.,.,.,25%,.,0%
Cc1ccccc1NC(=O)c1sc2nc(-c3cc4ccccc4oc3=O)[nH]c(=O)c2c1C,.,6%,.,-7%,-5%,.
CNS(=O)(=O)c1cc(-c2nnc(Nc3ccc(NC(C)=O)cc3)c3ccccc23)ccc1C,.,.,.,-7%,.,-21%
Clc1ccc(Sc2cc(Cl)c(Cl)cc2Cl)cc1,8%,-1%,.,.,-1%,.
CCCCCCNC(=O)N[C@@H](C(=O)NCCC[C@H]1CN2C(=NC[C@@H]2Cc2ccccc2)N1CCc1cccc(OC)c1)C(C)C,9%,0%,14µM*,-7%,0%,-13%
C[n+]1cccc(/C=N/NC(=O)CC23CC4CC(CC(C4)C2)C3)c1,8%,-1%,4µM*,2%,-4%,18%
CCCN1C(=O)C2(c3ccccc31)c1c(oc3ccc(F)cc3c1=O)C(=O)N2CCCOC(C)C (configuration not stated),.,3.5µM*[quencher],.,1%,?,.
COC(=O)NC(/C=C/c1ccccc1)C(C(C)=O)C(=O)OC (configuration not stated),-2%,-2%,3%,.,8%,.
